# HDAC3 inh: blocks human histone deacetylase 3 | O15379 | recombinant HDAC3, fluorogenic peptide/trypsin coupled, fluorescence | inhibition, % at 8.3 µM | 0.15% of 320,000 active | AID 2718; in the data active means inhibition above about 26%, passing the limit was not always enough; inconclusive means no clear call, values can overlap the other calls
# Neddylation inh: cullin neddylation inhibition | P61081+Q13564 | TR-FRET cullin neddylation, biochemical | inhibition, % at 25 µM | 0.58% of 360,000 active | AID 651699; in the data active means inhibition above about 36%
# Target sequence (P61081 whole entry, looked up): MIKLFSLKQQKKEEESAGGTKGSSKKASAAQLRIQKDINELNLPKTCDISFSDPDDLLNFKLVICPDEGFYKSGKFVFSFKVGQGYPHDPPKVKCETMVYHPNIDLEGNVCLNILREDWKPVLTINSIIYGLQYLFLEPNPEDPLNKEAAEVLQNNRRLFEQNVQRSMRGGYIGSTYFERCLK
# Target sequence (Q13564 whole entry, looked up): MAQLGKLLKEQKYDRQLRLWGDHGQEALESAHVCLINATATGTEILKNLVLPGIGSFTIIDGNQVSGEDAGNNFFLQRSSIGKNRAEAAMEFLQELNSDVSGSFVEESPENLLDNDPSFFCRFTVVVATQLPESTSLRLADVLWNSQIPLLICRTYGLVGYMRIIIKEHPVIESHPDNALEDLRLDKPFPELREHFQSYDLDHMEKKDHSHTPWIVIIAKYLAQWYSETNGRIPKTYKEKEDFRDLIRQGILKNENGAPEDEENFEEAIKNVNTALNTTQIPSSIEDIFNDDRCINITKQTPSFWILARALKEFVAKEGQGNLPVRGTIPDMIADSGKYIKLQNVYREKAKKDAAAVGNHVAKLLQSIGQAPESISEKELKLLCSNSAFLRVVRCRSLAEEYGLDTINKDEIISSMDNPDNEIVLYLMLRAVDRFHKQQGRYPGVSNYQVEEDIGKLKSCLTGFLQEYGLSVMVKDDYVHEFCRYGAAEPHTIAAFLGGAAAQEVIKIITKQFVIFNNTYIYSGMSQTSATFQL
# H9c2 protect: modulators protecting cardiomyocytes from myocardial damage; 0.63% of 360,000 active; H9c2 cardiomyocytes, H2O2 injury protection, ATPLite, 2 h; protection from H2O2 cell death, % at 20 µM;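 active means compounds giving at least 50% protection of heart cells from peroxide-induced death in the single-dose screen, raw or plate-pattern-corrected value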;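 further: 0% = DMSO wells with peroxide and 100% = DMSO wells without peroxide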
# GRK2 inh: blocks RNA aptamer binding to human GRK2. 0.59% of 330,000 active. P25098. inhibition of aptamer binding, % at 10 µM. bead flow cytometry, FAM-aptamer displacement from GRK2;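 active means inhibition of aptamer binding above 40%, roughly 3 SD of noise, on plates passing a quality check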;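 further: median bead fluorescence of bound FAM aptamer so fluorescent compounds give negative values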
# GRK2 CP1: human GRK2 inhibition confirmation, cherry pick 1. shares compounds with GRK2 inh. bead-bound GRK2, FAM-aptamer displacement, flow cytometry. aptamer displacement, % at 10 µM. 4% of 2,000 active. AID 504451;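 active means aptamer displacement above 40%, near three times the noise of non-fluorescent compounds, on plates passing quality checks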;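 further: negative values mostly reflect intrinsic compound fluorescence rather than true enhancement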
# Aptamer quench 1: counter-screen for GRK2 aptamer inhibitors: fluorescent aptamer quenchers. fluorescence change (kMESF span), kMESF (test concentration not listed). AID 504521. 110 tested, under 10 active. Fluorescent RNA aptamer beads, quenching, flow cytometry; hits give high values. shares compounds with GRK2 inh;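 active means compounds whose bead fluorescence drops by more than 37 kMESF across the dose range, marking them as dye quenchers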
# FAM quench CP1: aptamer fluorescence quenching in GRK2 counter-screen | 2,000 tested, under 10 active | shares compounds with GRK2 inh | Carboxyfluorescein RNA aptamer on beads, flow cytometry quenching; hits give low values | fluorescence response (% of DMSO), % at 10 µM;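 active means compounds that quench the bead-bound fluorescent RNA probe, cutting fluorescence to under half of the solvent control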;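 further: counterscreen run without GRK2 so only probe quenching by compound is measured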
# GRK2 CP2: human GRK2 inhibition confirmation, cherry pick 2; shares compounds with GRK2 inh; bead-bound GRK2, FAM-aptamer displacement, flow cytometry; inhibition of aptamer binding, % at 10 µM; 360 tested, under 10 active;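 active means inhibition of aptamer binding above 40%, about triple the noise seen with nonglowing compounds, on plates passing quality control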;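 further: negative values mostly come from compounds that fluoresce themselves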
# FAM quench SP: aptamer fluorescence quenching in GRK2 counter-screen. shares compounds with GRK2 inh. AID 588494. 360 tested, under 10 active. fluorescence response vs DMSO, % at 10 µM. carboxyfluorescein RNA aptamer beads, flow cytometry quenching; hits give low values;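 active means response vs DMSO under 50%, meaning signal dropped by over half, treated as fluorescence quencher; inconclusive means no clear call, values can overlap the other calls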;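 further: labelled aptamer on streptavidin beads without GRK2 as a quench counter-screen; 100% = bead fluorescence of DMSO wells and lower means quenching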
# * = called active by the depositor; ? = inconclusive; nt = not tested or not shown. Shown are actives, neighbours in structure and some others; about 1.8% of the full set was active somewhere.
SMILES,HDAC3 inh,Neddylation inh,H9c2 protect,GRK2 inh,GRK2 CP1,FAM quench CP1,others
COCCNC(=O)C1(C)CCN(Cc2noc(-c3c(C)noc3C)n2)C1 (stereo unspecified),nt,-7.3,-1.6,nt,nt,nt,
O=C(Cn1cc([N+](=O)[O-])cn1)Nc1ccccn1,-0.5,-14.4,-1.8,60.0*,-1.3,96.4,
CCOc1ccccc1N(C)C(=O)CCS(=O)(=O)c1ccc2c(c1)NC(=O)C(C)S2 (stereo unspecified),4.3,12.8,-1.6,5.0,nt,nt,GRK2 CP2=-4.8;FAM quench SP=101.0
CC(C)c1nnc(NC(=O)CCS(=O)(=O)c2ccccc2)s1,6.1,2.9,3.3,0.0,-1.6,112.5,
Cn1cc(CNCC2CCCO2)c(-c2ccc(Oc3ccccc3)cc2)n1 (stereo unspecified),2.7,4.7,3.3,0.0,nt,nt,
Cc1ccccc1C(=O)NCC(=O)N1CCN(C/C=C/c2ccccc2)CC1,16.5,-5.3,0.2,0.0,nt,nt,
CCn1c(SCC(=O)N2CCCC2)nnc1-c1ccco1,-0.2,-11.1,-2.7,47.0*,3.2,95.4,
CCn1c(SCC(=O)OC)nc2sc3c(c2c1=O)CCC3,2.8,5.0,-5.9,9.0,nt,nt,GRK2 CP2=14.3;FAM quench SP=100.0
Cc1ccc(CNC(=O)COC(=O)Cc2ccc(-c3ccccc3)cc2)cc1,9.1,-12.3,-6.6,0.0,-3.4,98.7,
CC(=O)Nc1ccc(S(=O)(=O)NCCC(=O)OCC(=O)NCc2ccccc2)cc1,1.9,6.9,-1.1,1.0,nt,nt,
CCC(=O)c1c[nH]c(C(=O)N2CCOCC2)c1,-1.4,2.8,-2.8,100.0*,nt,nt,GRK2 CP2=-2.3;FAM quench SP=104.0
CCn1c(=O)c(C(=O)NNC(=O)c2ccc(Cl)cc2Cl)c(O)c2ccccc21,-0.2,18.5,-3.9,1.0,nt,nt,
CC(=O)N1CCCN(Cc2cn(-c3cccc(C)c3)nc2-c2cccc(F)c2)CC1,4.9,-4.5,4.5,0.0,nt,nt,
O=C(CC1SC(N2CCCC2)=NC1=O)Nc1ccc(C(=O)NCc2ccc(F)cc2)cc1 (stereo unspecified),nt,1.2,-3.5,nt,nt,nt,
Clc1nc2sccn2c1/C=N/n1cnc2ccccc21,-3.2,-8.5,65.8*,0.0,nt,nt,
O=C(NN=C(Cc1ccccc1)Cc1ccccc1)c1ccccc1F,0.1,0.9,6.2,86.0*,1.1,100.7,
COc1ccc(S(=O)(=O)N2CCOCC2)cc1NC(=O)c1cccc2c(=O)c(C)c(-c3ccccc3)oc12,-2.6,-342.0,71.3*,0.0,nt,nt,
CCOc1cc(S(=O)(=O)N2CCCC2)c(C)cc1C,3.4,0.0,-6.1,1.0,nt,nt,
C[C@@H]1CN([C@@H](C)CO)S(=O)(=O)c2ccc(Br)cc2O[C@@H]1CN(C)Cc1cccnc1,nt,0.3,9.1,nt,nt,nt,
CCN(CC)CCOC(=O)C1(c2ccccc2)CCCC1,-9.2,-1.8,1.4,69.0*,-0.2,98.9,
COc1cc(Cl)c([C@@H]2C[C@H]3CN(c4ccccc4)C(=O)[C@]34CCCN24)cc1OC,1.9,0.1,7.8,70.0*,0.0,97.0,
CC(C)CNC(=S)N1CCN(c2nc3ccccc3s2)CC1,0.7,-6.2,-17.2,42.0*,0.3,98.0,
O=C(c1ccc(C(F)(F)F)cc1)C1CCCN(C(=O)CCn2cncn2)C1 (stereo unspecified),-5.9,-8.0,-1.1,2.0,nt,nt,
O=C(CSc1nnc(CCCOc2ccc(Cl)cc2Cl)o1)Nc1ccc(C(=O)O)cc1,0.4,7.9,-2.7,0.0,nt,nt,
COc1cc(/C=C2\SC(=S)N(NC(C)=O)C2=O)ccc1OC(=O)c1ccco1,27.4*,-34.8,8.7,0.0,1.8,95.4,
SMILES,HDAC3 inh,Neddylation inh,H9c2 protect,GRK2 inh,GRK2 CP1,FAM quench CP1,others
C[C@H](O)[C@@H]1CN2CCc3c([nH]c4ccc(-c5ccc6c(c5)OCO6)cc34)[C@@H]2C[C@@H]1N(C)C(=O)Nc1ccc(F)cc1,nt,19.9,-24.0,nt,nt,nt,
C=CCn1cccc(C(=O)Nc2ccc(OC)c(OC)c2)c1=O,2.3,0.7,0.7,48.0*,0.1,97.4,
O=C(NC1CCN(c2ncccn2)CC1)c1ccccc1F,-2.1,11.5,1.4,0.0,nt,nt,
O=[N+]([O-])c1ccc(-c2cn3nc(-c4ccccc4)c(-c4ccccc4)nc3n2)cc1,1.5,31.2,-0.4,42.0*,27.6,106.5,
COC(=O)[C@H](Cc1ccccc1)NC(=O)N1CCCCC1,-1.6,-1.5,5.6,0.0,nt,nt,
COC(=O)c1cccc(C23CC4(C2)[C@H](CN(CC2CCCCC2)[C@@H]4c2ccccc2)C3c2ccccc2)c1 (stereo partly specified),1.0,-26.5,-1.3,85.0*,-7.9,100.3,
Cc1ccccc1OCC(=O)NCCS(=O)(=O)N1CCN(c2ccc(F)cc2)CC1,-10.4,16.0,-3.4,0.0,nt,nt,
CCOc1cc(N2CCOCC2)c(OCC)cc1NC(=O)c1ccc(S(C)(=O)=O)cc1,-7.2,6.2,-2.5,90.0*,5.5,105.7,
NS(=O)(=O)c1ccc(NC(=S)N2CCC(O)CC2)cc1,2.6,-6.7,3.4,91.0*,1.7,99.1,
Cc1onc(-c2ccccc2)c1CNC(=O)Nc1ccccc1,2.9,-1.5,-2.5,1.0,nt,nt,
CC(C)NC(=O)C(=O)NC1CCCCCC1,4.1,5.3,4.3,54.0*,0.2,101.2,
CCc1cc(CNC(=O)c2ccc3nc(Cc4ccc(OC)c(OC)c4)oc3c2)on1,0.8,2.4,-11.2,3.0,nt,nt,
COc1ccccc1NC(=O)NC1(C(=O)N2CCCCCC2)CCCCC1,-2.2,-1.2,14.0,95.0*,-2.5,94.5,
FC(F)(F)c1ccccc1NC(=S)Nc1cccc(Cl)c1,1.6,2.4,-7.5,1.0,nt,nt,
Cc1cc2cc(CNC(=O)c3ccc(S(=O)(=O)N4CCCCC4)cc3)ccc2n1C,-0.6,-66.0,5.3,66.0*,0.2,99.0,GRK2 CP2=-12.4;FAM quench SP=100.0
NS(=O)(=O)c1ccc2nc(NC(=O)c3ccc(Br)o3)sc2c1,1.3,18.3,-9.1,54.0*,3.5,92.6,
CCc1nnc(NC(=O)c2cc(-c3ccco3)nc3ccccc23)s1,4.9,-7.4,8.9,0.0,-1.3,97.2,
CSc1ccc(C(=O)C2CCCN(C(=O)CCCn3cncn3)C2)cc1 (stereo unspecified),10.5,-42.2,-0.9,76.0*,5.7,96.2,
CCOc1ccc(N(C)S(=O)(=O)c2ccc(-c3cc(C)no3)s2)cc1,12.8,-11.1,-9.2,3.0,nt,nt,
Cc1cc2ccccc2n1CCNC(=O)c1ccccc1,5.0,-46.8,12.8,100.0*,29.5,102.1,Aptamer quench 1=-1.8
COc1ccc(C2CCCCCN2C(=O)C2CCN(S(=O)(=O)c3cccc(C(C)=O)c3)CC2)cc1 (stereo unspecified),nt,-9.8,82.6*,nt,nt,nt,

# Bioassay records deposited in PubChem BioAssay by several laboratories.
